Source: PubChem BioAssay (Broad Institute)
EZH2 inh – blocks human EZH2/PRC2 H3K27 methylation. Q15910. DELFIA TRF, 1 h. inhibition, % at 12.5 µM. actives 0.35% (n = 57,000). AID 651548;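 active means mean inhibition of replicates at least 50% and every single replicate also reaching 50%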;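 further: dimethyl H3K27 on biotinylated H3 21-44 peptide detected by antibody; plate controls were median neutral control wells for no effect and median positive control wells for full effect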
Target sequence (Q15910 whole entry, looked up): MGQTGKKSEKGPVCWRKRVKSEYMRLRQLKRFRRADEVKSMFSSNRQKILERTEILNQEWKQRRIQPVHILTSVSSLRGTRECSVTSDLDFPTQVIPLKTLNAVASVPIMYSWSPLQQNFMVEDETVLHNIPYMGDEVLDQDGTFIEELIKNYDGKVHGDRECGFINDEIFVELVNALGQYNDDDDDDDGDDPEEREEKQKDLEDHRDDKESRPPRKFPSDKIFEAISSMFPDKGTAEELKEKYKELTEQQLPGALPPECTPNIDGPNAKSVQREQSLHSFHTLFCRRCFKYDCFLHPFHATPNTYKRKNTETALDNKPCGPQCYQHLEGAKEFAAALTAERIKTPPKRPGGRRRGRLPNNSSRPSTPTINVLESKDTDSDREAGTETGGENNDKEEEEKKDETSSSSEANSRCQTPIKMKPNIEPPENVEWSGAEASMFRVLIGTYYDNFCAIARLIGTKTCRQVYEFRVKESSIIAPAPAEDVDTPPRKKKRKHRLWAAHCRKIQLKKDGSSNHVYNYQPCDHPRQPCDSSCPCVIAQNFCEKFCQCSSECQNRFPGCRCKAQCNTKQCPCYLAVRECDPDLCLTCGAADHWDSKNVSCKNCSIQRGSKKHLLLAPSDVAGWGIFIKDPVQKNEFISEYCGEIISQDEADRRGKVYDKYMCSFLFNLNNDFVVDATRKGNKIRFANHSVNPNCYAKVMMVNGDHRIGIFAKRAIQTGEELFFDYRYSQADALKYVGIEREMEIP
Active calls of the source: *. The entries come from a sample that favours hits as a whole.

SMILES	EZH2 inh
COC(=O)C1=CO[C@@H](O[C@@H]2O[C@H](CO)[C@@H](O)[C@H](O)[C@H]2O)[C@H]2[C@@H]1[C@H](OC(=O)/C=C/c1ccc(O)cc1)C[C@]2(C)OC(C)=O	3.4
O=C(CSc1n[nH]c(-c2ccc(Cl)cc2Cl)n1)Nc1ccc(I)cc1	58.4*
CC1OC(OCC2OC(Oc3cc(O)c4c(=O)c(-c5ccc(O)cc5)coc4c3)C(O)C(O)C2O)C(O)C(O)C1OC1OC(CO)C(O)C(O)C1O (centres undefined)	63.5*
COc1ccc(-c2nc(SCC(=O)Nc3ccc(Cl)cc3)[nH]c(=O)c2C#N)cc1	28.6
COc1ccc2c(=O)ccoc2c1	8.3
Cc1cc(C)c(OCC(=O)Nc2ncc(I)cc2C)c(Cl)c1	11.4
N#Cc1c(-c2ccco2)nc(SCC(=O)Nc2ccc(I)cc2)[nH]c1=O	53.9*
COc1ccc(C)cc1NC(=O)CN1C(=O)c2cccc3cccc1c23	-8.2
COc1ccc(/C=C2/SC(=S)NC2=O)cc1COc1ccc(F)cc1F	92.2*
O=C1O[C@H](c2ccccc2)[C@H](c2ccccc2)N2[C@H]1[C@@H](C(=O)O)[C@]1(C(=O)Nc3ccc(C#CCCO)cc31)[C@H]2c1ccccc1OCCO	22.8
O=C1c2cccc3cccc(c23)N1Cc1ccc(F)cc1Cl	59.8*
COC(=O)c1ccc(C)c(NC(=O)CN(c2cc(Cl)c(Cl)cc2Cl)S(C)(=O)=O)c1	5.8
C[C@@H]1CC[C@]2(C(=O)OC3OC(CO)C(OC4OC(CO)C(O)C(O)C4O)C(O)C3O)CC[C@]3(C)C(=CCC4[C@@]5(C)CC[C@H](O)[C@](C)(C(=O)O)C5CC[C@]43C)C2[C@]1(C)O (some centres undefined)	60.5*
C[C@H]1CN([C@@H](C)CO)S(=O)(=O)c2ccc(Br)cc2O[C@H]1CN(C)Cc1ccc(F)cc1	23.8
COc1ccc(C#Cc2ccc3c(c2)[C@]2(C(=O)N3)[C@H](c3ccccc3OCCO)N3[C@H](c4ccccc4)[C@H](c4ccccc4)OC(=O)[C@H]3[C@@H]2C(N)=O)cc1	-38.0
COc1cc(NC(=O)Cn2cnc3c2c(=O)n(C)c(=O)n3C)cc(OC)c1OC	-12.6
CCCCCCCCC(=O)NCc1cc(OC)c(O)cc1I	12.3
COc1cc(OC)c2c(c1O)OC(c1ccccc1)CC2=O (centres undefined)	72.4*
O=C(/C=C/c1ccc(O)c(O)c1)OCCc1ccccc1	14.7
O=C(CSc1nc2ccccc2c(=O)n1-c1ccc(Cl)cc1)Nc1cccc(Cl)c1	20.7
O=C(CC1NC(=O)NC1=O)Nc1cccc(C(F)(F)F)c1 (centres undefined)	-0.4
CC(C)C(NS(=O)(=O)c1ccc(Oc2ccccc2Cl)cc1)C(=O)O (centres undefined)	-6.7
C[C@@H]1CN([C@H](C)CO)S(=O)(=O)c2ccc(/C=C/c3ccccc3)cc2O[C@@H]1CN(C)Cc1ccc(C(=O)O)cc1	19.5
CS(=O)(=O)N(CC(=O)Nc1c(F)cccc1F)c1ccc(Br)cc1	15.2
COC(=O)c1ccc(NC(=O)CSc2nc3ccccc3c(=O)n2-c2ccc(C)cc2)cc1	-12.1
SMILES	EZH2 inh
Oc1ccc(/C=C/c2cc(O)cc(O)c2)cc1	-7.7
Cc1ccc(NC(=O)CSc2nc3sc4c(c3c(=O)n2-c2ccccc2)CCCC4)c(C)c1	-9.3
Cc1ccc(NC(=O)CSc2nc3ccccc3s2)cc1C	55.2*
O=c1cc(-c2ccc(O)cc2)oc2c(C3OC(CO)C(O)C(O)C3O)c(O)c(C3OCC(O)C(O)C3O)c(O)c12 (centres undefined)	99.4*
Cc1ccc(C(=O)Nc2cccc(NC(=O)COc3ccc(Br)cc3)c2)cc1	5.0
CCOC(=O)c1c(-c2ccc(Cl)cc2)csc1NC(=O)C1CCCCC1C(=O)O (centres undefined)	57.7*
Cc1sc2ncnc(SCC(=O)Nc3ccc4c(c3)OCCO4)c2c1C	15.7
COc1ccc(NC(=O)CS(=O)(=O)c2ccc3ccccc3c2)cc1	4.9
COc1ccc([Si](C)(C)[C@@H]2[C@@H](CCO)O[C@]3(C(=O)N(C)c4ccccc43)[C@H]2C)cc1	12.3
COc1cc(C2C3=C(CC(C)(C)CC3=O)Nc3ncnn32)ccc1OCC(=O)N1CCOCC1 (centres undefined)	-14.9
Cc1ccccc1NC(=O)CSc1ncnc2scc(-c3ccc(Cl)cc3)c12	-11.7
COc1cccc(-c2ccc(C#N)c(SCC(=O)Nc3ccccc3Br)n2)c1	19.9
COc1cc(C(=O)NC2(C(F)(F)F)C(=O)N(Cc3ccco3)C3=C2C(=O)CC(C)(C)C3)cc(OC)c1OC (centres undefined)	3.6
COc1cccc(C#Cc2cnc3c(c2)C(=O)N([C@@H](C)CO)C[C@H](C)[C@H](CN(C)C(=O)C2CCC2)O3)c1	11.8
O=C(CSc1nnc(-c2ccccc2Cl)n1-c1ccccc1)N1CCc2ccccc21	-9.9
COc1cccc(-c2nc(SCC(=O)Nc3cccc(C(F)(F)F)c3)[nH]c(=O)c2C#N)c1	68.3*
O=C1CC(c2ccc(O)cc2)Oc2cc(O[C@@H]3O[C@H](CO)[C@@H](O)[C@H](O)[C@H]3O)cc(O)c21 (some centres undefined)	-2.1
O=C(CSc1nnnn1C1CCCCC1)Nc1ccccc1[N+](=O)[O-]	7.9
Cc1ccc(-c2csc3ncnc(SCC(=O)Nc4ccccc4F)c23)cc1	-9.0
C[C@@H]1O[C@@H](Oc2cc(O)c3c(=O)c(O[C@@H]4O[C@@H](C)[C@H](O)[C@@H](O[C@@H]5OC[C@@H](O)[C@H](O)[C@H]5O)[C@H]4O[C@@H]4O[C@H](CO)[C@@H](O)[C@H](O)[C@H]4O)c(-c4ccc(O)cc4)oc3c2)[C@H](O)[C@H](O)[C@H]1O	14.9
O=C(CCCCCCC(=O)Nc1ccccc1O)N/N=C/c1cc(Br)c(O)c(Br)c1	24.3
CCOC(=O)c1c(NC(=O)C2CC(Cl)=CCC2C(=O)O)sc2c1CC(C)CC2 (centres undefined)	25.1
Cc1ccc(S(=O)(=O)NC(C)C(=O)Nc2ccc(Oc3ccccc3)cc2)cc1 (centres undefined)	18.5
COc1ccccc1-c1cc(-c2ccccc2)nc(SCC(N)=O)c1C#N	7.4
O=C(CSc1nc2ccccc2[nH]1)Nc1ccc(I)cc1	18.0
SMILES	EZH2 inh
COc1ccc([Si](C)(C)[C@@H]2[C@@H](CCn3cc([C@H](O)c4ccccc4)nn3)O[C@]3(C(=O)N(c4ccccc4)c4ccccc43)[C@H]2C)cc1	11.2
COC(=O)c1ccc(C2C(C(=O)c3ccco3)C(=O)C(=O)N2Cc2ccco2)cc1 (centres undefined)	-7.1
C[C@H]1CN([C@@H](C)CO)S(=O)(=O)c2ccc(Br)cc2O[C@H]1CN(C)Cc1ccccc1	-4.9
CO[C@@H]1CN(C)C(=O)c2ccc(NS(=O)(=O)c3cccc(F)c3)cc2OC[C@H](C)N(Cc2cc(F)ccc2F)C[C@@H]1C	53.7*
COC(=O)c1csc(S(=O)(=O)N=S(C)(=O)c2cccs2)c1OC (centres undefined)	4.2
COc1ccc([Si](C)(C)[C@@H]2[C@@H](CCO)O[C@]3(C(=O)N(c4ccccc4)c4ccccc43)[C@H]2C)cc1	50.7*
